ATXN2 expr inh: ATXN2 expression inhibition. HEK-293 ATXN2-luciferase reporter, luminescence, 24 h. AID 1745845. 0.72% of 360,000 active. Potency, µM (series often up to 57 µM), without a hit: at the highest dose activity change, negative = inhibition, usual class: inhibitors; also: % is scaled to controls: 0 for no effect and ±100 for the full control effect; nearly all actives have a fitted effect of over 55% in size
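ATXN2-luciferase reporter cells (luciferase flanked by upstream and downstream ATXN2 gene portions) were treated 24 h at 37 °C with compounds at up to 57 uM. SteadyGlo luminescence gave expression; GF-AFC fluorescence gave viability.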
TGFb SMAD3 inh: TGF-b pathway inhibition; HepG2 CAGA-GFP TGF-b/SMAD3 reporter, GFP fluorescence, 18 h; TGF-beta stimulated, 500 pg/mL final; Potency, µM (doses to about 46.1 µM), for the others: top-dose activity, negative = inhibition, actives largely listed as inhibitors; 1.2% of 410,000 active; also: % is scaled to controls: 0 for no effect and ±100 for the full control effect; nearly all actives have a fitted effect of over 65% in size
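Inhibition of TGF-beta-driven CAGA-GFP reporter expression in HEPG2 cells is measured by cellular GFP fluorescence after 18 h stimulation with 500 pg/mL recombinant TGF-beta in 1% FBS medium at 37 degrees C.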
TDP1 cell noCPT: qHTS for Inhibitors of human tyrosyl-DNA phosphodiesterase 1 (TDP1): qHTS in cells in absence of CPT; 15% of 420,000 active; Potency, µM (series often up to 46.2 µM), without a hit: top-dose activity change, negative = growth inhibition, usual class: inhibitors; DT40 Tdp1-/- hTDP1 cells, no CPT, ATP luminescence, 48 h; AID 686978, 2013; also: % is scaled to controls: 0 for no effect and ±100 for the full control effect; nearly all actives have a fitted effect of over 55% in size
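Cells were dispensed at 400 per well, compounds added by pin tool, plates incubated ≥48 hr at 37 °C, then CellTiter-Glo added for 30 min at room temperature before luminescence reading. Line: DT40 Tdp1-/- complemented with hTDP1; camptothecin omitted.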
HepG2 viability: kills HepG2 cells in TGF-b inhibitor counter-screen; HepG2 CAGA-GFP viability, ATP luminescence, 18 h; Potency, µM (series often up to 46.1 µM), for the others: at the top dose activity change, negative = cytotoxicity, actives largely listed as cytotoxic; 0.76% of 410,000 active; AID 588856
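HepG2 CAGA-GFP cells (1000/well, DMEM with 1% FBS) received compound, then TGF-beta at 500 pg/mL final, and were incubated 18 hours at 37 degrees C. Viability was read by CellTiter-Glo luminescence. Media-only wells were set as complete cell-killing and DMSO as no toxicity.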
TDP1 cell CPT: growth inhibition of DT40 Tdp1-/-;hTDP1 cells with camptothecin (screen for TDP1 inhibitors); chicken DT40 Tdp1-/-;hTDP1 cells + 20 nM CPT, ATP luminescence, 48 h; Potency, µM (doses to about 46.2 µM), for the others: at the top dose activity change, negative = growth inhibition, actives largely listed as inhibitors; 12% of 420,000 active; AID 686979; also: % is scaled to controls: 0 for no effect and ±100 for the full control effect; nearly all actives have a fitted effect of over 55% in size
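Chicken DT40 Tdp1-/- cells complemented with human TDP1, 400 cells/well, exposed to compounds plus 20 nM camptothecin for at least 48 h at 37 C; viability read as ATP content by CellTiter-Glo luminescence.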
S2 tox: reduces viability in counter-screen for ATXN expression inhibitors. AID 651635. 0.49% of 400,000 active. S2 cells (HEK-293 line with an ATXN2-luciferase reporter) viability, CellTiter-Fluor protease fluorescence, 24 h. Potency, µM (highest dose often 56.7 µM), usual class: cytotoxic; also: nearly all actives have a fitted effect of over 40% in size
* hit, by the source's call; i = inactive; u = inconclusive; x = not tested or not shown; [ ] = dose if it differs, or a comment. Compounds with a hit are over-represented: about 17% of the library has one in this group of screens. Calls follow the shape of the dose curve; as a rule, active = well fitted curve in the direction sought with a large enough effect; inconclusive = small, poorly fitted or top-dose-only effect, or another doubt; inactive = no such curve, though single readings can be large; an effect the other way counts as inactive or inconclusive. Potency is read from the fitted curve at half-maximal effect.

SMILES | ATXN2 expr inh | TGFb SMAD3 inh | TDP1 cell noCPT | HepG2 viability | TDP1 cell CPT | S2 tox
CCN1C2=C(C(=O)CCC2)C(c2ccc(O)cc2)C2=C1CCCC2=O | 1.1% | 0.0% | -12.9% | 12.3% | 3.1% | i
CC1Cc2ccccc2N1Cc1cccc([N+](=O)[O-])c1 (stereo not drawn) | -2.9% | -0.9% | -1.5% | 4.6% | 1.1% | i
COC(=O)C1C2CC(=O)C(C2)C1C(=O)OC (stereo not drawn) | 4.7% | 4.3% | -2.7% | 8.9% | 3.0% | i
CCC(C)Sc1ccc([C@@H]2[C@@H]3C(=O)N(C)C(=O)[C@@H]3[C@]3(C(=O)OC)CCCCN23)cc1 (stereo partly drawn) | -5.9% | 1.2% | u | -23.7% | 18.4µM* | i
CCCCOc1cccc(C(=O)Nc2ccc(NC(=O)c3cccs3)cc2)c1 | u | -22.4% | u | -44.9% | 14.6µM* | 17.8µM*
COc1cccc(N2CCN(C(=O)c3cccc(S(=O)(=O)N4CCCC4)c3)CC2)c1 | x | -1.7% | u | 8.6% | -2.0% | i
C=CCn1c(SCC(=O)Nc2c(C)cccc2C)nnc1-c1cnccn1 | -5.1% | -4.5% | -6.0% | 2.2% | -15.3% | i
NC1CCc2ccccc21 (stereo not drawn) | x | -1.3% | u | -44.9% | -4.4% | x
Cc1sc(N/N=C/c2ccco2)nc1-c1ccccc1 | x | u | 23.1µM* | -27.0% | u | i
CCOc1ccc(-n2c(CCC(=O)O)ccc2-c2ccc(Br)cc2)cc1 | 11.1% | -11.5% | u | -10.5% | u | i
COc1cc(Cl)ccc1OCc1cc(C(=O)N2CCCC(OC)C2)no1 (stereo not drawn) | 82.1% | 2.4% | u | -1.6% | -3.3% | i
COc1ccc(-n2c(O)c(/C=N/NS(=O)(=O)c3cc(C)ccc3C)c3ccccc3c2=O)cc1OC | -21.3% | 19.4% | 16.4µM* | -0.3% | 20.6µM* | i
C=CCc1cc(Cl)ccc1OCCOCCNC(C)CC (stereo not drawn) | -8.6% | 39.1% | u | -46.5% | u | i
CN(C(=O)CSC1=Nc2ccccc2C2=NC(c3ccccc3)C(=O)N12)C1CCCCC1 (stereo not drawn) | 5.9% | 28.5% | u | -13.3% | 20.6µM* | u
Cc1ccc(NC(=O)c2c(O)c3ccccc3n(C)c2=O)nc1 | 48.1% | -2.3% | 20.6µM* | -22.0% | u | i
CN(C)c1ncc2ncc(=O)n(Cc3cccs3)c2n1 | x | x | 20.6µM* | x | u | x
CNC(=O)c1ccsc1NC(=O)c1coc2ccccc2c1=O | 2.7% | -19.5% | 18.4µM* | -4.7% | u | u
O=C(CNc1cc(S(=O)(=O)N2CCCC2)ccc1OCC(F)(F)F)Nc1ccc(SC(F)F)cc1 | u | 0.0% | 3.66µM* | -6.4% | 1.84µM* | u
Cc1c(Cl)cccc1NC(=O)Nc1cc(C(C)(C)C)on1 | x | -26.0% | 14.6µM* | -20.4% | u | u
Nc1ccc(N2CCN(C(=O)c3cccs3)CC2)cc1 | -13.6% | -19.9% | 14.6µM* | -15.2% | u | i
CCOC(=O)C1CCN(c2cc3c(cc2NC(=O)c2cc(OC)ccc2Br)n(C)c(=O)n3C)CC1 | 8.6% | 11.0% | 11.6µM* | -2.6% | 16.4µM* | i
COc1cc(C(C)=O)ccc1COc1ccc(C(=O)OCC(=O)NC(C)(C)C)cc1OC | -2.0% | -11.6% | u | 6.3% | u | i
Cc1cc(-c2cc(C(=O)NCc3ccccc3)on2)nc(NCC2CC2)n1 | -3.0% | -10.0% | -16.9% | -12.0% | -19.7% | i
Cc1ccc(-c2nc3c(Cl)cc(C(F)(F)F)cn3c2Cc2ccccc2)cc1 | 13.4% | -1.6% | u | -2.9% | u | i
Cc1ccc(N(CC(O)Cn2c3ccccc3c3ccccc32)S(=O)(=O)c2ccc(F)cc2)cc1 (stereo not drawn) | x | 8.91µM* | 20.6µM* | 14.1µM* | u | x
SMILES | ATXN2 expr inh | TGFb SMAD3 inh | TDP1 cell noCPT | HepG2 viability | TDP1 cell CPT | S2 tox
CC(C)Oc1ccc(C(=O)NCCc2csc(-c3cccc(F)c3)n2)cc1 | -18.6% | u | 0.0% | -24.6% | -25.1% | i
O=C(NCCc1ccc(C(F)(F)F)cc1)C1CCC(=O)N(C2CC2)C1 (stereo not drawn) | 5.8% | -6.7% | -1.2% | 22.5% | 9.0% | u
Cc1c(Cl)cccc1-n1ncc(C(=O)NC2CCCC2)c1C1CCN(C(=O)OC(C)(C)C)CC1 | 2.1% | -18.6% | 20.6µM* | -16.5% | u | i
O=C(Nc1ccccc1)Nc1nc(-c2ccc(F)cc2)cs1 | 13.3% | 19.1% | 4.11µM* | -4.5% | 4.11µM* | i
Cc1ccc(S(=O)(=O)N(C)CCN(C)S(=O)(=O)c2ccc(C)cc2)cc1 | 3.9% | 0.0% | 23.1µM* | -13.4% | u | i
COc1cccc(COc2cc3ccccc3nc2C)c1 | 27.6% | -14.8% | 9.2µM* | -26.9% | 10.3µM* | i
COC(=O)c1ccc(CSc2nc3ccc(C)cc3[nH]2)o1 | 5.8% | -26.9% | u | 1.1% | -24.3% | i
CCCCCn1c(=O)[nH]c2cc(C(=O)N3CCN(c4cccc(Cl)c4)CC3)ccc2c1=O | 6.4% | u | u | 5.0% | 10.3µM* | i
Cc1cc(C(=O)N2CCC2(C)C(=O)O)nn1C(C)(C)C (stereo not drawn) | 5.7% | 3.6% | -0.6% | -1.3% | -1.4% | i
CS(=O)(=O)c1cccc(C(=O)N(CCc2ccccc2)Cc2cccs2)c1 | -6.0% | 8.9% | u | -5.0% | u | i
CC(C)(C)C(=O)c1c(N)[nH]c(C(=O)c2ccccc2)c1-c1ccc(Cl)cc1Cl | -3.4% | x | u | x | u | i
Nc1nc(N)c(C=Nc2ccc(Br)cc2)c(Nc2ccc(Br)cc2)n1 | x | -0.2% | 13µM* | 3.6% | 14.6µM* | i
CN1CC(=O)Nc2ccc(Br)cc2C1=O | x | 32.2% | -1.2% | 6.9% | -3.0% | i
C#C[C@]1(OC(C)=O)CCC2C3CCC4=CC(=O)CC[C@@H]4C3CC[C@@]21C (stereo partly drawn) | u | 1.4% | 23.1µM* | -29.0% | u | u
Cc1cccc(/C=N/n2c(-c3cc(-c4ccccc4)n[nH]3)n[nH]c2=S)c1 | 18.3% | u | u | -51.0% | 16.4µM* | i
O=C1OCC=C1NNC(=O)c1cccnc1 | x | 10.2% | -12.3% | -4.2% | -11.5% | i

Screening data from PubChem.
